Bioassay records: PubChem BioAssay, National Center for Advancing Translational Sciences (NCATS)
Compounds with a hit are over-represented: about 2.9% of the library has one in this group of screens.
PI5P4Ka inh – inhibitors of human PI5P4K alpha | PI5P4Kalpha enzyme, ADP-Glo luminescence, 60 min; stronger effect = lower value | max response, % | hit rate 1.2% among 330,000; active = max response of -50% or lower; inconclusive = between -30% and -50%; inactive = -30% or higher; note: value at the top dose of about 77 µM; % is set by controls: 0 for no effect and ±100 for the full control effect
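ADP-Glo luminescence end-point after a 60 min room-temperature kinase reaction. PI5P4Kalpha and substrate in HEPES pH 7.4 buffer with EGTA, 0.1% CHAPS and 5% DMSO; ATP at 5 microM final.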
POLI inh – DNA polymerase iota (human) inhibition. Potency, µM (series often up to 115 µM), inactives show at the highest dose activity, negative = inhibition, actives largely listed as inhibitors. Q9UNA4. hit rate 1% among 390,000. AID 588590. Pol iota fluorescent replication assay, 10 min; note: potency is the fitted concentration of half-maximal effect
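Pol iota at 10 nM preincubated 15 min with compounds at room temperature; reaction started with fluorescent substrate, 50 nM final. Fluorescence read kinetically at 0 and 10 min; buffer-only wells as negative control.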
12-LOX inh – blocks human arachidonate 12S-lipoxygenase. P18054. purified 12hLO, xylenol orange hydroperoxide absorbance. Potency, µM (series often up to 108 µM), for the others: at the top dose activity change, negative = inhibition, usual class: inhibitors. hit rate 1.1% among 580,000; note: potency is the fitted concentration of half-maximal effect; % is set by controls: 0 for no effect and ±100 for the full control effect
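Purified human 12hLO (150 nM final) in 25 mM Hepes, 0.01% Triton X-100, pH 7.0 was preincubated 15 min at room temperature with compound. Then 40 uM arachidonic acid was added, 30 min. Hydroperoxide was read by Fe-XO absorbance ratio 573/405 nm.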
POLK inh – blocks human DNA polymerase kappa activity. purified Pol kappa, fluorescent DNA synthesis assay, 10 min. Potency, µM (titrated, usually from 107 µM), without a hit: top-dose activity, negative = inhibition, actives largely listed as inhibitors. hit rate 0.53% among 400,000; note: potency is the fitted concentration of half-maximal effect; % is set by controls: 0 for no effect and ±100 for the full control effect
Target sequence (Q9UBT6 whole entry, looked up): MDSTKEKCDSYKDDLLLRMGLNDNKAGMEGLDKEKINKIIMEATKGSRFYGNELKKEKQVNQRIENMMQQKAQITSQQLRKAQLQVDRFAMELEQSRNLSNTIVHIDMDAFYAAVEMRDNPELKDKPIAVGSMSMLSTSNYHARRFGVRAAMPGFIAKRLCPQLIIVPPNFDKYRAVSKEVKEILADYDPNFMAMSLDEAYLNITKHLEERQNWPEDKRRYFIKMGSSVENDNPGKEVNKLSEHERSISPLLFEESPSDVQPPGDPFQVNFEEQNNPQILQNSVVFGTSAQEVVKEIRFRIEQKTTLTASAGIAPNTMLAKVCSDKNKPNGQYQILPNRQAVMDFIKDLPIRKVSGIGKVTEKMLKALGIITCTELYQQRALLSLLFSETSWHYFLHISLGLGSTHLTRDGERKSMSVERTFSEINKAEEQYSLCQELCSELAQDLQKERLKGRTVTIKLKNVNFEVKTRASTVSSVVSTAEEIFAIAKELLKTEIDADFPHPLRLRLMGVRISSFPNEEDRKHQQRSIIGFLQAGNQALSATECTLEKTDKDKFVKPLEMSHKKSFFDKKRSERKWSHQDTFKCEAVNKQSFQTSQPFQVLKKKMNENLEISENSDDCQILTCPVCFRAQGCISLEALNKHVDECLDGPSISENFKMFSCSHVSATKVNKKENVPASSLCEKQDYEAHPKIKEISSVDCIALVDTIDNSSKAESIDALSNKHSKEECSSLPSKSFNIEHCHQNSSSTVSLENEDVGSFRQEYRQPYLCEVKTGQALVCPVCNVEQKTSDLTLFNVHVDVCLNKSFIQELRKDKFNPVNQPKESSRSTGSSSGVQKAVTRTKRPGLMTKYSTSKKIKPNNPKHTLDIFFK
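Pol kappa 10 nM + cpd, 15 min RT; start w/ substrate 50 nM final; fluorescence kinetic read, 0 and 10 min. Neg ctrl: buffer, no enzyme.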
Pol eta inh – blocks human DNA polymerase eta activity; Q9Y253; recombinant Pol eta, fluorescent DNA replication assay; Potency, µM (titrated, usually from 114 µM), inactives show top-dose activity change, negative = inhibition, most hits filed as inhibitors; hit rate 1.2% among 390,000; AID 588591; note: potency is the fitted concentration of half-maximal effect; % is set by controls: 0 for no effect and ±100 for the full control effect
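Pol eta (10 nM) was preincubated with compounds for 15 min at room temperature, after which fluorescent replication substrate (50 nM final) was added to start the reaction. Fluorescence was read kinetically at 0 and 10 min.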
POLB inh – inhibitors of human DNA polymerase beta. P06746. Pol beta primer extension/strand displacement, fluorescence kinetic. Potency, µM (series often up to 114 µM), for the others: top-dose activity change, negative = inhibition, hits mostly inhibitors. hit rate 1.3% among 340,000; note: potency is the fitted concentration of half-maximal effect; % is set by controls: 0 for no effect and ±100 for the full control effect
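Curves were derived by four-parameter Hill fits of normalized qHTS data. The kinetic fluorescent primer-extension read was taken at 0 and 10 min after 50 nM substrate, following a 15 min room-temperature preincubation of 10 nM enzyme with compounds.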
* hit, by the source's call; ? = inconclusive; . = not tested or not shown. Unless noted, calls come from the whole dose curve; as a rule, active = well fitted inhibition curve with a large enough effect; inconclusive = small, poorly fitted or top-dose-only effect, or another doubt; inactive = no such curve, though single readings can be large or run the other way.

SMILES	PI5P4Ka inh	POLI inh	12-LOX inh	POLK inh	Pol eta inh	POLB inh
CCn1nccc1C(=O)N1CCC2(CC1)NC(=O)N(c1ccccc1)N2	.	.	5.6µM*	.	.	.
O=c1cc(O)n(C2CCCCCC2)c(=O)[nH]1	-20	?	-5%	11%	-4%	27%
O=C(CCc1ccccc1)NNC(=O)COc1ccc(Br)cc1	4	50µM*	-2%	?	11%	?
Cc1ccc(C(=O)Nc2ccc(S(=O)(=O)NC3=NCCCCC3)cc2)c(C)c1	2	58%	7%	2%	-18%	.
CCOC(=O)c1c(C)[nH]c(C)c1C(=O)COc1ncnc2ccccc12	-55*	36%	-10%	-1%	6%	-11%
CCOC(=O)C(=O)Nc1nnc(CCc2ccccc2)s1	-66*	-5%	?	5%	5%	17%
COCCNC(=S)N/N=C(\C)c1ccc(Cl)c(Cl)c1Cl	6	78%	40µM*	-2%	-18%	-4%
Nc1nc(SCC(=O)N2CCc3ccccc32)[nH]c(=O)c1-c1ccccc1	.	8%	-7%	2%	-12%	-7%
CCn1c2ccccc2c2cc(C(=O)N3C[C@@H](Oc4ccccc4)C[C@@H]3C(=O)NC)ccc21	.	.	5%	.	.	.
CSc1ccc(C2Nc3cccc4cccc(c34)N2)cc1	2	?	?	-9%	-14%	11%
COC(=O)C1=C(C)NC(=S)NC1c1ccc(-c2cc(Cl)ccc2Cl)o1 (centres undefined)	2	?	18µM*	1%	-17%	0%
O=C(O)c1ccc2c(c1)C(=O)N(CCc1c[nH]c3ccccc13)C2=O	-69*	29%	0%	-12%	2%	1%
COc1ccc(CN2CCN(C(C)=O)CC2)cc1OC1CCN(C(=O)c2ccc3ccccc3n2)CC1	.	.	28µM*	.	.	.
CCC(C)(C)C1CCC(=NNC(=S)Nc2ccccc2)CC1 (centres undefined)	-4	95%	?	-16%	-8%	-9%
COc1cc(C(c2c(C)[nH][nH]c2=O)c2c(C)[nH][nH]c2=O)cc([N+](=O)[O-])c1O	-60*	?	11%	-4%	-9%	-2%
COc1ccccc1NC(=O)c1ccc(NC(=O)COC(=O)c2cc(C)nc3ccccc23)cc1	.	.	-14%	.	.	.
Cc1nc(-c2cccc(F)c2)sc1CCNC(=O)C1CCCC1	.	.	18%	.	.	.
Nc1cc(C(=O)O)ccc1N1CCCCC1	-9	?	316%	79µM*	10µM*	?
CCOC(=O)c1cc2c(=O)n3ccccc3nc2n(Cc2ccco2)c1=NC(=O)c1cccnc1	-16	?	?	-38%	?	18µM*
Nc1cc(C(=O)O)c(Oc2ccc(Cl)cc2Cl)cc1C(=O)O	5	-4%	?	-16%	?	22µM*
COc1cccc(C2CC(=O)N(c3ccccc3)C3=C2C(=O)OC3)c1OC (centres undefined)	.	.	-26%	.	.	.
O=CNc1cc(-c2cccc(O)c2)cn2c(-c3ccc(F)cc3)cnc12	-72*	.	45µM*	.	.	.
COc1ccc(S(=O)(=O)N(c2onc(C)c2Cl)S(=O)(=O)c2ccc(OC)c(OC)c2)cc1OC	.	6%	18µM*	0%	3%	0%
C=CCOc1ccc(/C(O)=C2\C(=O)C(=O)N(CCOC)C2c2cccnc2)cc1 (centres undefined)	.	-16%	40µM*	-4%	4%	0%
Cc1nnc(SCc2ccc(CSc3nnc(C)c(=O)[nH]3)cc2)[nH]c1=O	-16	?	-1%	-11%	79µM*	?
SMILES	PI5P4Ka inh	POLI inh	12-LOX inh	POLK inh	Pol eta inh	POLB inh
CCn1cc(CN2CCC3(CC2)CC(c2ccccc2)CN3C)cn1 (centres undefined)	.	.	34%	.	.	.
Cn1nc(C(=O)OCC(=O)Nc2ccc(Cl)cn2)c2ccccc2c1=O	.	.	-13%	.	.	.
COc1ccccc1NC(=O)c1cc2cc(Br)ccc2cc1O	?	-13%	0%	2%	?	22µM*
CC(=O)c1cccc(Nc2nc3ccccc3nc2NS(=O)(=O)c2ccccc2)c1	.	.	19%	.	.	.
O=C(CSc1nnc2ccccn12)NC(=O)c1ccccc1Cl	?	28µM*	28%	?	40µM*	.
O=C(Cc1ccc(Cl)cc1)N1CCN(c2ccc(F)cc2)CC1	9	-4%	3%	3%	-12%	7%
